The results in this text go back to ChEMBL document CHEMBL3988442, “University of Dundee, Small-Polar-MMV Screening Library” (2021).

Common to all, as to set-up: scale not given: direction of the effect not stated beside the values
In assay [1] the target is Protein translocase subunit SecA (Escherichia coli (strain K12)) (UniProt P10408). Briefly: Assay to Identify E. coli SecA ATPase Inhibitors. It counts as functional. Conditions: 30 µM.
For assay [2], the target named is T1, Ubiquitin-activating enzyme e1, putative (Leishmania donovani (strain BPK282A1)) (UniProt E9BSI1).
T1 sequence (whole entry): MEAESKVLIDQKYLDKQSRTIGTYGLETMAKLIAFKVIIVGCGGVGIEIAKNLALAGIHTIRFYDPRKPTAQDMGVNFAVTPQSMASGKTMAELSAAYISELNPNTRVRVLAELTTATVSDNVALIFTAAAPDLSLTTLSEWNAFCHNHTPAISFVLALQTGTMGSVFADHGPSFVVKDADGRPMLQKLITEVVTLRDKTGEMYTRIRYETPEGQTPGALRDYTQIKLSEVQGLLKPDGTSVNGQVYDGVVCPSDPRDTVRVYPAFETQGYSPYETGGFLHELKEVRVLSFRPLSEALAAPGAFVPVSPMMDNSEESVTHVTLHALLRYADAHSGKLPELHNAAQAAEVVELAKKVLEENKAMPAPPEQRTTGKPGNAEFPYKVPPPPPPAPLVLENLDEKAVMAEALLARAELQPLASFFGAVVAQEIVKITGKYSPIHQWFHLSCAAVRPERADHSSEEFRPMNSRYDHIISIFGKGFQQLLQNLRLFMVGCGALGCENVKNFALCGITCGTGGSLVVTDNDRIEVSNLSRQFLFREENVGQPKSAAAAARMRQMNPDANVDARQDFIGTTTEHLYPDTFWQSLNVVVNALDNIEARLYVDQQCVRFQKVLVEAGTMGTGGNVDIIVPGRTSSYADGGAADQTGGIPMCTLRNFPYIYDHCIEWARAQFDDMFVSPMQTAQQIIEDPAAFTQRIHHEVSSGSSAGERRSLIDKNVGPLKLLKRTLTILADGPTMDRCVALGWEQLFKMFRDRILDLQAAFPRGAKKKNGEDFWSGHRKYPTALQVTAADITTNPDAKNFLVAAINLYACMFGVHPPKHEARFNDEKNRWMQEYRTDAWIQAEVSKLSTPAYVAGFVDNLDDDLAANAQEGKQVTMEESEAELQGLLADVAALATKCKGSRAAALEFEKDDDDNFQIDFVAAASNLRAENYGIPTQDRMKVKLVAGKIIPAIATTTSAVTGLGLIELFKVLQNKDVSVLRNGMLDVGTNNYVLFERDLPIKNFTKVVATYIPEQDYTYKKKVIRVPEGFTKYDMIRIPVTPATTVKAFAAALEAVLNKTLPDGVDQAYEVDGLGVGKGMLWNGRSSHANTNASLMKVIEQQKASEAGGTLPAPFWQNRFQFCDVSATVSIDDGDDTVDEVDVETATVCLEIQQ
Briefly: Leishmania donovani Ubiquitin Activating Enzyme (LdE1). It counts as functional. Conditions: 30 µM.

Assay [3] concerns the target AMP-activated protein kinase, AMPK (Homo sapiens) (UniProt P54646+O43741+P54619+Q9UGJ0+Q9Y478+Q13131+Q9UGI9). Briefly: AMP-dependent Kinase enzyme assay. An in vitro enzyme assay that detects ADP turnover that is directly proportional to AMPK activity. This uses naive AMPK that is activated during the assay with MK-8722. Type of assay: functional. Particulars: 30 µM.

The target in assay [4] is Sialic acid-binding Ig-like lectin 9 (Homo sapiens) (UniProt Q9Y336). In words: Hs-Siglec9 ALPHAscreen SOP 20170721. Particulars: 10 µM. On the technique in general: Bead proximity is the source of the signal in Alpha formats.
Sialic acid-binding Ig-like lectin 9 (Homo sapiens), sequence (Q9Y336 whole entry): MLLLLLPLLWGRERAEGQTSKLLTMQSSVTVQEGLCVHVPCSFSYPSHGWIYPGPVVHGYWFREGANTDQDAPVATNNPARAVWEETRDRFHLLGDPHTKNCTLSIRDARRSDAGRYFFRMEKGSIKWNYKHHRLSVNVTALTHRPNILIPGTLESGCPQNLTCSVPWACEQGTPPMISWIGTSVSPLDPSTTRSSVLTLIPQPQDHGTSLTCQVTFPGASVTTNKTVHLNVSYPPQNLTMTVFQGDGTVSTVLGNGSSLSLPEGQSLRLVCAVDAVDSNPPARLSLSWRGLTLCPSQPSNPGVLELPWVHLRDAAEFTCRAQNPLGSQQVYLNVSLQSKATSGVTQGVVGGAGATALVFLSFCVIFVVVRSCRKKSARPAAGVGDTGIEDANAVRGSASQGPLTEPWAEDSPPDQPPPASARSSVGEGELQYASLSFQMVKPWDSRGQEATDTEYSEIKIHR
The next assay concerns Trypanosoma cruzi. Briefly: Trypanosoma cruzi phosphomannomutase and mannose-1-phosphate guanylyltransferase assay. Type of assay: functional. Particulars: 10 µM.
The target in assay [5] is T2, Arginase-2, mitochondrial (Homo sapiens) (UniProt P78540).
T2 sequence (whole entry): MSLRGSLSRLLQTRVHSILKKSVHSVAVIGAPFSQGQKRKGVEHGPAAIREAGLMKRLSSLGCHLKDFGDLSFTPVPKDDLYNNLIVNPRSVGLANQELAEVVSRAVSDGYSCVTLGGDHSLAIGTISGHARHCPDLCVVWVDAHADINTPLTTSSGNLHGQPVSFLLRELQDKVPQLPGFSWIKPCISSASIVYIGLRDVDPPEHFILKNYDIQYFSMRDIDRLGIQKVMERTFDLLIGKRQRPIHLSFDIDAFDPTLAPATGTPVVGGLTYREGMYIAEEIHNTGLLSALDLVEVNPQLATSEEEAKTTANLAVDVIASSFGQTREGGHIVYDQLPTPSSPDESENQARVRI
Briefly: in vitro enzyme assay to detect the production of urea directly proportional to the activity of Arginase II. Note: in the data most compounds retested in dose-response had high values. Type of assay: functional. Particulars: 33.3 µM.

In assay [6] the target is T3, Proteasome subunit beta (Trypanosoma cruzi) (UniProt O96673).
T3 sequence (whole entry): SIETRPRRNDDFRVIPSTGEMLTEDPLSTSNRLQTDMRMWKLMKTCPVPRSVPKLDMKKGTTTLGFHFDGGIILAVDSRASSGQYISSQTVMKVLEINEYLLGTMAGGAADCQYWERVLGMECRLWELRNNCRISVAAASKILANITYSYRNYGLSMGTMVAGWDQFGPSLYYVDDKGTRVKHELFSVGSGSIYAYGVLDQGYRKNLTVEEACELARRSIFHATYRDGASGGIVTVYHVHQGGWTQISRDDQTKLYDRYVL
Briefly: Trypanosoma cruzi proteasome chymotrypsin-like activity (TcProtChymo) assay. Note: in the data most compounds retested in dose-response had high values. It counts as functional. Conditions: 9.37 µM.

For a further assay, the species on record is Homo sapiens. Briefly: To identify inhibition of the IFN signalling (Jak-Stat) pathway via expression of an eGFP reporter gene under the control of an IFN-stimulated response element (ISRE) containing MxA promoter. It counts as functional. Conditions: 30 µM. For orientation: Reporter assays use an easily measured gene product as a stand-in for the process of interest.

Assay [7] has as its target T4, Tyrosyl-tRNA synthetase, putative (Trypanosoma cruzi (strain CL Brener)) (UniProt Q4DSP6).
T4 sequence (whole entry): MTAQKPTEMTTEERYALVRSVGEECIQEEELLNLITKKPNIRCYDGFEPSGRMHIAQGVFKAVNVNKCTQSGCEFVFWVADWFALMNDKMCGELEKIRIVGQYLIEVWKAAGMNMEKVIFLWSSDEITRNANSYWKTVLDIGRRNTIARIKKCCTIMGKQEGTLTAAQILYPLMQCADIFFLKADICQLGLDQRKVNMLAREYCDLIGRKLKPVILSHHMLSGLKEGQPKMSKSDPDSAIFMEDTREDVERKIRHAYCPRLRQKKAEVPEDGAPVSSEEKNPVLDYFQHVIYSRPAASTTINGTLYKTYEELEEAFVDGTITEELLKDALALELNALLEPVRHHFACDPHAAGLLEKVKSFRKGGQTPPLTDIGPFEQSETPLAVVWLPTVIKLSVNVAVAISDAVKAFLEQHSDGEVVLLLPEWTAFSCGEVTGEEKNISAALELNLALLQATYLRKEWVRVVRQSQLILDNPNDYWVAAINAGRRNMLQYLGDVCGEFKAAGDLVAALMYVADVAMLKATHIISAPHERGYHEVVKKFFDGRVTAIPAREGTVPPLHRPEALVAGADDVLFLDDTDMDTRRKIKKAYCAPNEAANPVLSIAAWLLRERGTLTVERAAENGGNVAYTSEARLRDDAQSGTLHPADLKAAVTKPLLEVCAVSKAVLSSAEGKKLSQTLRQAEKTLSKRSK
Briefly: Trypanosoma cruzi tyrosyl tRNA synthetase (TcYRS) _High Tyrosine SOP. Note: in the data most compounds retested in dose-response had high values. It counts as functional. Particulars: 30 µM.

The target in assay [8] is T4, Tyrosyl-tRNA synthetase, putative (Trypanosoma cruzi (strain CL Brener)). Briefly: Trypanosoma cruzi tyrosyl tRNA synthetase (TcYRS) SOP. Type of assay: functional. Particulars: 30 µM.
The target in assay [9] is Chromo domain-containing protein 1 (Saccharomyces cerevisiae (strain ATCC 204508 / S288c) (Baker's yeast)) (UniProt P32657). Briefly: ScCHD-1 Enzyme Inhibition Assay. Note: in the data most compounds retested in dose-response had high values. Type of assay: functional. Particulars: 30 µM.
Chromo domain-containing protein 1 (Saccharomyces cerevisiae (strain ATCC 204508 / S288c) (Baker's yeast)), sequence (P32657 whole entry, the tested form may be a part): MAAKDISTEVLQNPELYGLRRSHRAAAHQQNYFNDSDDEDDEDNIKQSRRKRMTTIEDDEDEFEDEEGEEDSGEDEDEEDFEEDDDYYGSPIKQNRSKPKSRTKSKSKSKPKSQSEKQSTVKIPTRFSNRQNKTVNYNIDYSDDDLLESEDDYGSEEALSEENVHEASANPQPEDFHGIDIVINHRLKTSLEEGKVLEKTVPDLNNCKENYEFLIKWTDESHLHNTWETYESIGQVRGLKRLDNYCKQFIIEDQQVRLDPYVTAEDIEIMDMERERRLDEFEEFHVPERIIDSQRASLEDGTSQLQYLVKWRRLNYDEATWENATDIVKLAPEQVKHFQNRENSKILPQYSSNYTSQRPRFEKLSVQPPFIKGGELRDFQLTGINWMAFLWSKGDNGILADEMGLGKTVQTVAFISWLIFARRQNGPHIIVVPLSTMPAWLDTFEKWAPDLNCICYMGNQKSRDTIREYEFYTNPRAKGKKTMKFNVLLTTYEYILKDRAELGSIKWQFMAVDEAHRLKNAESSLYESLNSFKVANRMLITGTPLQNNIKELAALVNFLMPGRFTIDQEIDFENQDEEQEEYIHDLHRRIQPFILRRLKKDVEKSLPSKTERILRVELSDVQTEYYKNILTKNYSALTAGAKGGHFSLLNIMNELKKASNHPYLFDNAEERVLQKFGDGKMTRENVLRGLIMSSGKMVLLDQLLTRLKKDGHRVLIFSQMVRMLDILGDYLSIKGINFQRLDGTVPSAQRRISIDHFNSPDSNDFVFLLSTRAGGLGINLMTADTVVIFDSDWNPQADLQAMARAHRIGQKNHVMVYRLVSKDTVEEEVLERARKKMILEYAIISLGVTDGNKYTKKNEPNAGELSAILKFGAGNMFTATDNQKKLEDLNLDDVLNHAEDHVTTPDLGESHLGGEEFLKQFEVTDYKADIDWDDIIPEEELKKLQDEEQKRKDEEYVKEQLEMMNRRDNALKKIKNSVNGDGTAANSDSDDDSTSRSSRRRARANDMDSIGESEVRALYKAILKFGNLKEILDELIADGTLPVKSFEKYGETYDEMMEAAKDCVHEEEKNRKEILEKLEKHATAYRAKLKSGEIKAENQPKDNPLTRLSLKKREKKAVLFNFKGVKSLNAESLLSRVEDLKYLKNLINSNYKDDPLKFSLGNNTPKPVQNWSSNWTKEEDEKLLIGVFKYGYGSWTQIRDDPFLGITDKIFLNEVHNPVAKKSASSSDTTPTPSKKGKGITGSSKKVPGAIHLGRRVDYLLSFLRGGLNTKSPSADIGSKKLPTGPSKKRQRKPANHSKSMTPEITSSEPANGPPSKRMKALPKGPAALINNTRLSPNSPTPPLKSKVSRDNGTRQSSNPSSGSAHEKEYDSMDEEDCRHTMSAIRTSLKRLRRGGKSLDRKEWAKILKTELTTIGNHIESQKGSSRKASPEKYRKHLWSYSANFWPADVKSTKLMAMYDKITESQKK

For some of these results: Results with a measured potency or affinity are listed apart.

Protein translocase subunit SecA (Escherichia coli (strain K12)), sequence (P10408 whole entry): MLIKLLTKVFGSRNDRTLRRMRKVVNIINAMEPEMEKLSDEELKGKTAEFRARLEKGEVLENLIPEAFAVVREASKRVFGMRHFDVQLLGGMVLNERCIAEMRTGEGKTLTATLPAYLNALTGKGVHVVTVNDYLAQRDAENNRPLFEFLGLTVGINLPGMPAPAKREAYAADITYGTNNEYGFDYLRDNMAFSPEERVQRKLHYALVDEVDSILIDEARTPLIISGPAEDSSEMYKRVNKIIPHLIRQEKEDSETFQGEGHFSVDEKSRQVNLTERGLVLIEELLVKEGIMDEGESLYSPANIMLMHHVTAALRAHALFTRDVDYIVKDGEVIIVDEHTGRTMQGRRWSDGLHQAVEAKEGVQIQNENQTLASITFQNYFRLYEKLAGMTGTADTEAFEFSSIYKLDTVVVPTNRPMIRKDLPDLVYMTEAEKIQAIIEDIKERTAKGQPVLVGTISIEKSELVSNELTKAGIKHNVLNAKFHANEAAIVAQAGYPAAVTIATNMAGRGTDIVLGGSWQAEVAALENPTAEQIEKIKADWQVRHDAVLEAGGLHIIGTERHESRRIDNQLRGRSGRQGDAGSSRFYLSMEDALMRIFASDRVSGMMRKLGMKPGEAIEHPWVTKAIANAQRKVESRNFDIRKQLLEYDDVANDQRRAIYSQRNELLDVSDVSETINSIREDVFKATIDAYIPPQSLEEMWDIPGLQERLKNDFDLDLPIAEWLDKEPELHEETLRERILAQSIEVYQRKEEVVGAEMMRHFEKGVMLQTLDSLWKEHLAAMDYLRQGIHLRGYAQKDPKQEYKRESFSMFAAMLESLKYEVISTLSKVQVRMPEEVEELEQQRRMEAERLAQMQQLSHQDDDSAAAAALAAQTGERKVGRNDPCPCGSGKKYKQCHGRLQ

`Cc1ccc(-c2nnc(CN3CCOC(Cn4cccn4)C3)o2)cc1` (stereo not drawn): the Percent Effect was -4.11% in assay [1]; 10.1% in assay [2]; -1.13% in [3]; 4.66% in assay [4]; 0.661% in the assay with Trypanosoma cruzi; 3.42% in assay [5]. Also, the Percent Effect in [6] is 7.45%; in the assay listed under Homo sapiens, 4.27%; in assay [7] it was 2.46%; in assay [8], 11.4%; in assay [9], -5.6%.

Turning to `Cn1ccnc1CNC(=O)N1CCCC(Cc2nccn2C)C1` (stereo not drawn), the Percent Effect in [1] was -8.83%; in assay [2] it was -2.7%; in assay [3] it was 9.59%; in assay [4], -1.15%; in the assay on Trypanosoma cruzi, -3.71%; in assay [5], -0.833%. Moreover, the Percent Effect in assay [6] was 2.28%; in the assay listed under Homo sapiens it was -4.83%; in [7], 10.9%; in assay [8] it was 1.22%; in [9], 1.72%.

For the molecule `COc1ccccc1OCc1cc(C(=O)N2CC(O)C2)n[nH]1`, the Percent Effect was -4.46% in assay [1]; 4.17% in assay [2]; 141% in [3]; -2.11% in assay [4]; -0.875% with Trypanosoma cruzi; 3.09% in assay [5]. In addition, the Percent Effect in [6] is 6.49%; in the assay filed under Homo sapiens it was 1.4%; in [7], 4.21%; in assay [8], 10.3%; in [9] it was -1.24%.

Regarding `Cc1noc(C)c1CN1CCN(C(=O)Cn2cncn2)CC1`, the Percent Effect was -5.62% in [1]; 5.41% in [2]; -0.877% in assay [3]; 5% in assay [4]; 2.83% with Trypanosoma cruzi; 3.72% in [5]. Also, the Percent Effect in [6] was -5.24%; in the assay listed under Homo sapiens, -2.96%; in assay [7], 2.15%; in assay [8], 11.1%; in [9], -4.36%.

Consider `NC(=O)c1ccc(CN2CCCC(N3CCCC3)C2)cc1` (stereo not drawn), for which the Percent Effect is -3.01% in [1]; 18.9% in assay [2]; -3.31% in assay [3]; -0.296% in assay [4]; 2.54% with Trypanosoma cruzi; 5% in assay [5]. Moreover, the Percent Effect in [6] was 23.8%; in the assay listed under Homo sapiens, -1.33%; in [7], 7.92%; in assay [8], 15.8%; in [9], -6.1%.

In the case of `CCn1cnnc1CNC(=O)N(C)Cc1ccc(F)c(F)c1`, the Percent Effect in assay [1] is -2.13%; in assay [2], 18.9%; in [3] it was -11.7%; in assay [4], 14.1%; in the assay on Trypanosoma cruzi, 1.04%; in [5] it was -5.21%. Further, the Percent Effect is 7.57% in assay [6]; 8.28% in the assay filed under Homo sapiens; 7.39% in assay [7]; 18.5% in assay [8]; -7.63% in [9].

For `CN(C)S(=O)(=O)N1C[C@@H](Oc2ccccn2)[C@H]2OCCC[C@H]21`, the Percent Effect in assay [1] is -3.77%; in assay [2], 10.4%; in assay [3], 5.04%; in assay [4], 3.32%; in the assay with Trypanosoma cruzi it was 0.493%; in assay [5], -3.23%. Also, the Percent Effect in assay [6] was 8.7%; in the assay listed under Homo sapiens it was 24.1%; in assay [7], -4.23%; in assay [8], 8.97%; in assay [9], -11.1%.

For the molecule `Cc1ccc(CN2CCc3ncnc(C4CC4)c3CC2)s1`, the Percent Effect in [1] is 1.05%; in assay [2], 5.33%; in assay [3], 5.76%; in [4] it was -4.5%; with Trypanosoma cruzi it was -5.41%; in [5], -54.3%. The Percent Effect was 6.15% in [6]; 43.3% in the assay filed under Homo sapiens; 8.33% in assay [7]; 12.5% in [8]; -7.16% in assay [9].
